Laboratory results as given in PubChem BioAssay AID1159580 (chemical genetic matrix, 2015).
Hit rate of the full screen: of about 5,500 compounds, about 2,000 (36%) were called active. Inconclusive results (about 18%) are left out. Cut-off read from the data, not from the text of the source: active = normalized growth mostly below about 0.91 (no sharp cut-off); inconclusive = no clear call, values can overlap the other calls; inactive = mostly above about 0.92. The list shows a part of the results.

Experiment: chemical genetic growth profiling, strain panel (AID 1159580);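 note: tested at 20 µM; growth read once vehicle control cultures reached saturation at 30 °C; 1 = growth at the plate median or of vehicle wells; lower values mean less growth of the strain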
Conditions: growth OD

Measured: normalized growth

CCC(=O)O[C@]1(C(=O)CCl)[C@@H](C)CC2C3CCC4=CC(=O)C=C[C@]4(C)[C@@]3(F)[C@@H](O)C[C@@]21C (stereo partly specified)
inactive: S. cerevisiae deletion strains, locus YJR043C, strain POL32, hits give low values 0.982 | S. cerevisiae deletion strains, locus YJR066W, strain TOR1, hits give low values 0.952 | S. cerevisiae deletion strains, locus YKL009W, strain mrt4, hits give low values 1.01 | S. cerevisiae deletion strains, locus YKL068W, hits give low values 0.972 | S. cerevisiae deletion strains, locus YKL085W, strain MDH1 (second series), hits give low values 0.985 | S. cerevisiae deletion strains, locus YKL085W, strain MDH1, hits give low values 0.985 | S. cerevisiae deletion strains, locus YKL160W, strain elf1, hits give low values 1.02 | S. cerevisiae deletion strains, locus YKL190W, strain CNB1, hits give low values 0.981 | S. cerevisiae deletion strains, locus YKR001C, strain vps1, hits give low values 0.988 | S. cerevisiae deletion strains, locus YKR026C, strain gcn3, hits give low values 1.03 | S. cerevisiae deletion strains, locus YKR091W, strain srl3, hits give low values 1.02 | S. cerevisiae deletion strains, locus YLL001W, strain dnm1, hits give low values 1.02 | S. cerevisiae deletion strains, locus YLL026W, hits give low values 1.01 | S. cerevisiae deletion strains, locus YLL041C, strain sdh2, hits give low values 1.01 | S. cerevisiae deletion strains, locus YLR027C, strain aat2, hits give low values 1.02 | S. cerevisiae deletion strains, locus YLR039C, strain RIC1, hits give low values 0.959 | S. cerevisiae deletion strains, locus YLR058C, strain SHM2, hits give low values 0.983 | S. cerevisiae deletion strains, locus YLR102C, strain apc9, hits give low values 0.985 | S. cerevisiae deletion strains, locus YLR113W, strain HOG1, hits give low values 0.982 | S. cerevisiae deletion strains, locus YLR221C, strain rsa3, hits give low values 1.03 | S. cerevisiae deletion strains, locus YLR258W, strain gsy2, hits give low values 1.02 | S. cerevisiae deletion strains, locus YLR262C, strain YPT6 (second series), hits give low values 1.02 | S. cerevisiae deletion strains, locus YLR262C, strain YPT6, hits give low values 0.941 | S. cerevisiae deletion strains, locus YLR268W, strain sec22, hits give low values 0.961 | S. cerevisiae deletion strains, locus YLR320W, strain mms22, hits give low values 1.04 | S. cerevisiae deletion strains, locus YLR330W, strain CHS5, hits give low values 0.971 | S. cerevisiae deletion strains, locus YLR342W, strain FKS1 (second series), hits give low values 0.999 | S. cerevisiae deletion strains, locus YLR342W, strain FKS1, hits give low values 1.02 | S. cerevisiae deletion strains, locus YLR357W, strain rsc2, hits give low values 1.05 | S. cerevisiae deletion strains, locus YLR370C, strain arc18, hits give low values 1.02 | S. cerevisiae deletion strains, locus YLR371W, strain rom2, hits give low values 0.976 | S. cerevisiae deletion strains, locus YLR384C, strain iki3, hits give low values 1.04 | S. cerevisiae deletion strains, locus YLR418C, strain cdc73, hits give low values 0.969 | S. cerevisiae deletion strains, locus YML016C, strain PPZ1, hits give low values 0.988 | S. cerevisiae deletion strains, locus YML032C, strain rad52, hits give low values 0.985 | S. cerevisiae deletion strains, locus YML120C, strain ndi1, hits give low values 1 | S. cerevisiae deletion strains, locus YML124C, strain tub3, hits give low values 0.993 | S. cerevisiae deletion strains, locus YMR058W, strain fet3, hits give low values 1.02 | S. cerevisiae deletion strains, locus YMR078C, strain ctf18, hits give low values 0.983 | S. cerevisiae deletion strains, locus YMR125W, strain sto1, hits give low values 1.02 | S. cerevisiae deletion strains, locus YMR129W, hits give low values 1.02 | S. cerevisiae deletion strains, locus YMR205C, strain PFK2, hits give low values 1.04 | S. cerevisiae deletion strains, locus YMR223W, strain ubp8, hits give low values 0.982 | S. cerevisiae deletion strains, locus YMR231W, strain pep5, hits give low values 1.02 | S. cerevisiae deletion strains, locus YMR263W, strain SAP30, hits give low values 0.987 | S. cerevisiae deletion strains, locus YMR307W, strain GAS1, hits give low values 0.87 | S. cerevisiae deletion strains, locus YNL067W, strain RPL9B, hits give low values 0.992 | S. cerevisiae deletion strains, locus YNL071W, strain lat1, hits give low values 1.02 | S. cerevisiae deletion strains, locus YNL183C, strain NPR1, hits give low values 0.935 | S. cerevisiae deletion strains, locus YNL209W, strain ssb2, hits give low values 1.01 | S. cerevisiae deletion strains, locus YNL233W, strain BNI4, hits give low values 1.01 | S. cerevisiae deletion strains, locus YNL248C, strain rpa49, hits give low values 1.02 | S. cerevisiae deletion strains, locus YNL250W, strain rad50, hits give low values 0.988 | S. cerevisiae deletion strains, locus YNL271C, strain bni1, hits give low values 0.963 | S. cerevisiae deletion strains, locus YNL298W, strain CLA4, hits give low values 0.964 | S. cerevisiae deletion strains, locus YNL307C, strain MCK1, hits give low values 0.987 | S. cerevisiae deletion strains, locus YNL322C, strain KRE1 (second series), hits give low values 1.03 | S. cerevisiae deletion strains, locus YNL322C, strain KRE1, hits give low values 0.988 | S. cerevisiae deletion strains, locus YNR049C, strain mso1, hits give low values 1.01 | S. cerevisiae deletion strains, locus YNR052C, strain pop2, hits give low values 0.988 | S. cerevisiae deletion strains, locus YOL006C, strain TOP1, hits give low values 0.958 | S. cerevisiae deletion strains, locus YOL012C, strain htz1 0.831 | S. cerevisiae deletion strains, locus YOL147C, strain pex11, hits give low values 0.986 | S. cerevisiae deletion strains, locus YOR001W, strain rrp6, hits give low values 1.03 | S. cerevisiae deletion strains, locus YOR061W, strain CKA2, hits give low values 0.978 | S. cerevisiae deletion strains, locus YOR069W, strain VPS5, hits give low values 0.978 | S. cerevisiae deletion strains, locus YOR070C, strain gyp1, hits give low values 1.02 | S. cerevisiae deletion strains, locus YOR080W, strain dia2, hits give low values 1.03 | S. cerevisiae deletion strains, locus YOR083W, strain WHI5, hits give low values 1.02 | S. cerevisiae deletion strains, locus YOR106W, strain vam3, hits give low values 1.02 | S. cerevisiae deletion strains, locus YOR136W, strain idh2, hits give low values 0.995 | S. cerevisiae deletion strains, locus YOR144C, strain elg1, hits give low values 0.997 | S. cerevisiae deletion strains, locus YOR184W, strain ser1, hits give low values 0.986 | S. cerevisiae deletion strains, locus YOR231W, strain MKK1, hits give low values 0.959 | S. cerevisiae deletion strains, locus YOR265W, strain rbl2, hits give low values 1.02 | S. cerevisiae deletion strains, locus YOR270C, strain vph1, hits give low values 0.984 | S. cerevisiae deletion strains, locus YOR290C, strain snf2, hits give low values 1.02 | S. cerevisiae deletion strains, locus YOR316C, strain cot1, hits give low values 0.991 | S. cerevisiae deletion strains, locus YPL051W, strain arl3, hits give low values 1.02 | S. cerevisiae deletion strains, locus YPL055C, strain LGE1, hits give low values 1.01 | S. cerevisiae deletion strains, locus YPL078C, strain atp4, hits give low values 1.02 | S. cerevisiae deletion strains, locus YPL106C, strain sse1, hits give low values 1.06 | S. cerevisiae deletion strains, locus YPL240C, strain hsp82, hits give low values 1.01 | S. cerevisiae deletion strains, locus YPL241C, strain CIN2, hits give low values 0.981 | S. cerevisiae deletion strains, locus YPL256C, strain CLN2, hits give low values 0.961 | S. cerevisiae deletion strains, locus YPR119W, strain clb2, hits give low values 0.981 | S. cerevisiae deletion strains, locus YPR141C, strain kar3, hits give low values 0.967 | S. cerevisiae deletion strains, locus YPR163C, strain tif3, hits give low values 0.956 | S. cerevisiae deletion strains, locus YPR167C, strain met16, hits give low values 0.978 | S. cerevisiae deletion strains, strain wtn01, hits give low values 0.998 | S. cerevisiae strains, strain wild type, hits give low values 0.98
